# From PubChem BioAssay
# A number with no mark means an inactive call. Activity calls are given as the source filed them.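 How the source made its calls, unless noted: active means mean inhibition above 46.68%, the untreated control wells mean plus 3 SD; inactive means the rest.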
# Columns and labels:
# [1] = target: Nuclear receptor coactivator 1 (Homo sapiens) (UniProt Q15788); experiment: SRC1 coactivator transcriptional activity inhibitors, confirmation, cell-based, luminescence, quadruplicate (AID 588820); conditions: HEK293 GAL4-SRC1 luciferase reporter, at 3.6 µM, active compounds read high;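 further: 0% = DMSO wells and 100% = gossypol 36 µM treated wells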
# [2] = VP16 transactivation inhibitors, counter-screen for SRC1 inhibitor project, cell-based, luminescence, high throughput (AID 588824; in the data active means inhibition above about 25%); conditions: cell-based VP16 transactivation luciferase luminescence; at 3.6 µM; active compounds read high
# [3] = StAR promoter reporter inhibitors, counter-screen for LRH-1 inverse agonist project, cell-based, luminescence, high throughput (AID 651611; in the data active means inhibition above about 28%); conditions: StAR promoter luciferase reporter counterscreen, at 3.6 µM, active compounds read high
# [4] = target: Nuclear receptor subfamily 5 group A member 2 (Homo sapiens) (UniProt O00482); experiment: LRH-1 (NR5A2) inverse agonists, retest, confirmation, cell-based, luminescence (AID 651613; in the data active means inhibition above about 42%;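 further: HEK293T cells co-transfected with LRH-1 and StAR promoter luciferase reporter; 0% = vehicle wells and 100% = parental cells lacking receptor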); conditions: cell-based LRH-1 luciferase reporter, inverse agonism; at 3.6 µM; active compounds read high
# [5] = target: Steroidogenic factor 1 (Homo sapiens) (UniProt Q13285); experiment: SF1 (NR5A1) inverse agonists, counter-screen for LRH-1 inverse agonist project, cell-based, luminescence, high throughput (AID 651614; in the data active means inhibition above about 44%;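 further: cells cotransfected with StAR promoter reporter and SF1 expression vector; 0% = vehicle on cells with receptor and 100% = vehicle on cells lacking receptor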); conditions: cell-based SF1 luciferase reporter, at 3.6 µM, active compounds read high
# [6] = VP16 transactivation reporter inhibitors, counter-screen for LRH-1 inverse agonist project, cell-based, luminescence, high throughput (AID 651615; in the data active means inhibition above about 33%); conditions: Gal4-VP16 luciferase reporter cells, at 3.6 µM, active compounds read high
# Nuclear receptor coactivator 1 (Homo sapiens), sequence (Q15788 whole entry, looked up, the tested form may be a part): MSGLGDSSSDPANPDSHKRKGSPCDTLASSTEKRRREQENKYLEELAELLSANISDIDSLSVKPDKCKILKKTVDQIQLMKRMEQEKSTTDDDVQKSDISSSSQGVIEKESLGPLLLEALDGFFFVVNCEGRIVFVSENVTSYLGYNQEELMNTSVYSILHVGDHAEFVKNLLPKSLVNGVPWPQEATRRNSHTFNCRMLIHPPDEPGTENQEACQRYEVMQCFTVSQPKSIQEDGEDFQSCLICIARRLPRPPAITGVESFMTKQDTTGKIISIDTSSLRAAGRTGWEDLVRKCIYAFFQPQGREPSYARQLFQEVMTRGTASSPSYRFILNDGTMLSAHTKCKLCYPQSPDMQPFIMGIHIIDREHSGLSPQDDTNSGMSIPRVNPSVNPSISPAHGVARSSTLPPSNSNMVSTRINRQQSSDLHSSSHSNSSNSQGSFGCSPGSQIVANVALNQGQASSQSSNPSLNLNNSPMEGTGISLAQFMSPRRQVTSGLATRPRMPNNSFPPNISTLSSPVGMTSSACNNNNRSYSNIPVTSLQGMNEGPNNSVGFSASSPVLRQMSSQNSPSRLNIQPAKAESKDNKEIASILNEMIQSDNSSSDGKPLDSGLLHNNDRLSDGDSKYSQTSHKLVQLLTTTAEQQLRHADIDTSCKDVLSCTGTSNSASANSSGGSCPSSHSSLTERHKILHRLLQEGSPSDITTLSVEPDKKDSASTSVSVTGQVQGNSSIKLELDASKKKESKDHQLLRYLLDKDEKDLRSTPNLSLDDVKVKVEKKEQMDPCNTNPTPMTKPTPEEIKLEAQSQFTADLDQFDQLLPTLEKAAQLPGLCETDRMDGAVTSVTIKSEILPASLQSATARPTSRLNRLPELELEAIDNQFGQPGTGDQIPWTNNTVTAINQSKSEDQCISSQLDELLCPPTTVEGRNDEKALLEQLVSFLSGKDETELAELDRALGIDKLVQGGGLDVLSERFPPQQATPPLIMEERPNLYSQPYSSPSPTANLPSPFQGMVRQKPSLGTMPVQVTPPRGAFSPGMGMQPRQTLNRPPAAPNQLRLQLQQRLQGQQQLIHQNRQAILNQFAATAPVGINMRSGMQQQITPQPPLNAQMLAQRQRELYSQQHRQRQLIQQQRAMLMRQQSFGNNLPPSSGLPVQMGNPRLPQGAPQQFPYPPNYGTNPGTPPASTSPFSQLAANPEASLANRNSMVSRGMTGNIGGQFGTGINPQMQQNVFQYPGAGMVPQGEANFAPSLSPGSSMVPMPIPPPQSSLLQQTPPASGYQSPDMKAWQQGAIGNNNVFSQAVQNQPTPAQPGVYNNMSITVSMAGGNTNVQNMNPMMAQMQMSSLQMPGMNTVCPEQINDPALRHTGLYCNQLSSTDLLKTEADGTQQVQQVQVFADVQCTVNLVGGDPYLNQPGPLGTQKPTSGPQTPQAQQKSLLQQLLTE
# Steroidogenic factor 1 (Homo sapiens), sequence (Q13285 whole entry, looked up, the tested form may be a part): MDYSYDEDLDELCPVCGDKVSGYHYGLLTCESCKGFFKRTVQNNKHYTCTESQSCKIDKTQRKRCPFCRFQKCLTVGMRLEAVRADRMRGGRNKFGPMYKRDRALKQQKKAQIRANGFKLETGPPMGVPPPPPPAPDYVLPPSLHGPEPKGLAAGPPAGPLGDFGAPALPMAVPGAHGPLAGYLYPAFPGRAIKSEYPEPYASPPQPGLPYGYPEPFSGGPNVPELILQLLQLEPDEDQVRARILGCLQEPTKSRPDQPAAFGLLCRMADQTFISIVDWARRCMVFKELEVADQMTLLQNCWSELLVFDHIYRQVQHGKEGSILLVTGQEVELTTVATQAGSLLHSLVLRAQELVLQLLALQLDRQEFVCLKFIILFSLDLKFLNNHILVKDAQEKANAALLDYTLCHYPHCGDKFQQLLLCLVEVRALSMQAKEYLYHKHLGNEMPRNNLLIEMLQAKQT
# Nuclear receptor subfamily 5 group A member 2 (Homo sapiens), sequence (O00482 whole entry, looked up): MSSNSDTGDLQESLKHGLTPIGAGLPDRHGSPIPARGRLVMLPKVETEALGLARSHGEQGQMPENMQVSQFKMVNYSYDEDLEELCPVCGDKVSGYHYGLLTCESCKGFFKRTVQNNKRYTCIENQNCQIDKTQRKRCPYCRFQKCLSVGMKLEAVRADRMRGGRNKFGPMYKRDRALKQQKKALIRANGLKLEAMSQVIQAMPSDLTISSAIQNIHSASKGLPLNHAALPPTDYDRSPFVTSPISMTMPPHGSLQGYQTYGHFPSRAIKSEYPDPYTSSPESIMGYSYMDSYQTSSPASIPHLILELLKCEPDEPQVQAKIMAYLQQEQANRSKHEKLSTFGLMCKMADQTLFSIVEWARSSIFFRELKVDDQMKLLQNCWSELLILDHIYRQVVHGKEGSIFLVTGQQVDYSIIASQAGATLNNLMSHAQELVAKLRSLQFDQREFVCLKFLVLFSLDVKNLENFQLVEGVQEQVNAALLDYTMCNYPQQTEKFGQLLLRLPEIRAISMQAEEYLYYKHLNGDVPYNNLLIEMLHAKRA
structure (smiles),measurement,setting,value
CCCn1ncc(/C=N/O)c1C,inhibition,[1],12.8%
same,inhibition,[2],25.9% (active)
COc1ccc(C(=O)N2CCN(c3ccc(NC(=O)c4cccs4)cc3)CC2)cc1,inhibition,[1],2.7%
same,inhibition,[2],-1.25%
CCN(C(=O)c1cccc(S(=O)(=O)N(C)C)c1)C12CC3CC(CC(C3)C1)C2,inhibition,[1],14.8%
same,inhibition,[2],19.5%
Cc1ccc(S(=O)(=O)c2nc(-c3ccccc3Cl)oc2NCCCN2CCOCC2)cc1,inhibition,[1],-13.7%
same,inhibition,[2],-5.68%
NS(=O)(=O)c1ccc(CNC(=O)c2cnccn2)cc1,inhibition,[1],-22.2%
same,inhibition,[2],-8.37%
CCN(C(=S)NC(=O)C1CC1)c1ccccc1,inhibition,[1],-8.52%
same,inhibition,[2],-4.48%
CC(C)(C)NC(=O)C1(C)CCC(=O)N1CCCn1ccnc1 (centres undefined),inhibition,[1],22.2%
same,inhibition,[2],16.9%
Nc1nc(Cl)nc2ccc(Br)cc12,inhibition,[1],-6.1%
same,inhibition,[2],-0.41%
CN(CC(=O)Nc1ccc(Cl)c(C(F)(F)F)c1)C(=O)C1CC(=O)N(c2ccc3c(c2)OCCO3)C1 (centres undefined),inhibition,[1],17.4%
same,inhibition,[2],14%
CC1(C)Cc2nc(N)c(=O)sc2C1,inhibition,[1],-1.79%
same,inhibition,[2],5.55%
COc1ccc(C(O)(C(C)C)C(CN2CCOCC2)c2ccc(Cl)cc2)cc1 (centres undefined),inhibition,[1],16.2%
same,inhibition,[2],13.8%
COc1ccccc1NC(=O)Cn1c(C)cc(=O)c2cccc(OC)c21,inhibition,[1],-24.2%
same,inhibition,[2],4.63%
COc1ccc(-c2[nH]ncc2CN(C)Cc2nonc2C)c(OC)c1,inhibition,[1],-25%
same,inhibition,[2],-13.1%
CCCS(=O)(=O)c1c(S(=O)(=O)CCC)c2c(C)cccn2c1C(=O)N/N=C/c1cc(O)cc(O)c1,inhibition,[1],20.8%
same,inhibition,[2],24.6%
O=C(COc1ccc(Cl)cc1Cl)NN1C(=O)C2C3C=CC(C3)C2C1=O (centres undefined),inhibition,[1],-1.23%
same,inhibition,[2],-10.4%
CN(C)/C=C/C(=O)c1ccn(S(=O)(=O)c2ccccc2)c1,inhibition,[1],-2.09%
same,inhibition,[2],-2.37%
CCc1ccc(NC(=O)C2CCN(S(=O)(=O)c3ccc4c(c3)CC(C)N4C(C)=O)CC2)cc1 (centres undefined),inhibition,[1],-7.12%
same,inhibition,[2],12.7%
O=C(CNC(=O)c1cccc(F)c1)N/N=C/c1cc(Br)ccc1OC(=O)/C=C/c1ccco1,inhibition,[1],3.9%
same,inhibition,[2],6.51%
Cc1ccc(-n2ccc(-c3nn(-c4ccccc4)ccc3=O)n2)cc1,inhibition,[1],6.13%
same,inhibition,[2],13.3%
N#CC1(NC(=O)CSc2nnc(-c3ccccc3F)o2)CCCCC1,inhibition,[1],-24.1%
same,inhibition,[2],-10.4%
Cc1ccc2nc(NC(=O)CCCC(=O)O)sc2c1,inhibition,[1],45.4%
same,inhibition,[2],37.5% (active)
CCOc1ccccc1N1CCN(CC(=O)NC(C)c2ccccc2)CC1 (centres undefined),inhibition,[1],-9.98%
same,inhibition,[2],0.65%
CCc1noc(C)c1C(=O)Nc1ccccc1N1CCOCC1,inhibition,[1],-11%
same,inhibition,[2],1.51%
COc1ccc(CN(C(=O)CSc2nnc(-c3c[nH]c4ccccc34)o2)c2ccc(F)cc2)cc1OC,inhibition,[1],-67.5%
same,inhibition,[2],-22.2%
CC(=O)Nc1sc2c(c1-c1nc3ccccc3s1)CCN(C(C)C)C2,inhibition,[1],-147%
same,inhibition,[2],59.3% (active)
NS(=O)(=O)c1ccc(CCNC(=O)c2ccc(C#CC3(O)CCCCC3)cc2)cc1,inhibition,[1],-44%
same,inhibition,[2],-3.61%
CN(C)CCNc1ccc2ncn3c4ccc(O)cc4c(=O)c1c23,inhibition,[1],23.2%
same,inhibition,[2],52.9% (active)
same,inhibition,[3],49.3% (active)
same,inhibition,[4],81.6% (active)
same,inhibition,[5],80.5% (active)
same,inhibition,[6],79.9% (active)
CN(C(=O)c1cccc(NC(=O)Cc2ccc(NC(=O)C3CCCN(C(=O)CCc4ccccc4)C3)cc2)c1)C1CCCCC1 (centres undefined),inhibition,[1],6.53%
same,inhibition,[2],28% (active)
same,inhibition,[3],24.3%
same,inhibition,[4],49.4% (active)
same,inhibition,[5],48.5% (active)
same,inhibition,[6],45.2% (active)
